Several values for one entry are separate records, joined by “and”; a condition that tells them apart may be missing. Equal entries are not always repeated. Records with an inconclusive call do not appear. A structure can be active in one record and inactive in another. Activity calls are given as the source filed them. Rule for the calls, unless noted: active = hit-call score of the fitted dose curve at least 0.9, where 1 is the maximum; inactive = score below 0.9.
Key:
[1] = read-out: Monokine induced gamma interferon (MIG), CXCL9 (gene 4283); assay: BSK_3C_MIG: BioMAP Diversity Plus: 3C Assay for Monokine induced gamma interferon (MIG) Biomarker Activity (AID 2283021); details: primary human endothelial cells (HUVEC); actives raise or lower the signal;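 for AC50: MIG protein level measured by immunoassay in the treated endothelial cultures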
Outline: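 ELISA-measured MIG in dosed HUVEC 3C cultures at 24 h, analysed by bidirectional fitting with DMSO defining baseline activity.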

[2] = target: human Vitamin D Receptor (VDR), VDR (gene 7421) (UniProt P11473); assay: ATG_VDR_TRANS: Attagene TRANS-FACTORIAL HepG2 Assay for human Vitamin D Receptor (VDR) (AID 2283022; active = hit-call score of the fitted dose curve at least 0.9, where 1 is the maximum)
Outline: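 RT-PCR/capillary electrophoresis read-out of reporter mRNA induction in transiently transfected HepG2; 24 h dosing; chimeric NR-Gal4 (TRANS format); gain-of-signal fit against DMSO baseline.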

[3] = read-out: Matrix Metallopeptidase 1 (MMP1), MMP1 (gene 4312); assay: BSK_BE3C_MMP1: BioMAP Diversity Plus: BE3C Assay for Matrix Metallopeptidase 1 (MMP1) Biomarker Activity (AID 2283024); details: primary human bronchial epithelial cells; actives raise or lower the signal
Outline: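 In this multiplexed primary-cell system, human bronchial epithelium received chemicals for 24 h before an ELISA for MMP1. Values reflect bidirectional fits normalised to the DMSO baseline.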

[4] = read-out: Pselectin, SELP (gene 6403); assay: BSK_4H_Pselectin: BioMAP Diversity Plus: 4H Assay for Pselectin Biomarker Activity (AID 2283026); details: primary human endothelial cells (HUVEC); actives raise or lower the signal
Outline: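 Bidirectional fits against DMSO gave the endpoint. Cells: primary human umbilical vein endothelium, chemical-treated for 24 h before ELISA detection of P-selectin.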

[5] = BSK_4H_SRB: Viability Assessment in the BioMAP Diversity Plus: 4H Assay (AID 2283027); details: primary human endothelial cells (HUVEC);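 note: cells exposed to compound for 24 h before staining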;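 for AC50: curves fitted both ways versus DMSO so AC50 may be loss or gain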
Outline: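 HUVEC, 24 h post-dose; 10% TCA fix, 0.1% SRB stain, A560 nm. Total protein = overt cytotoxicity, parallel to biomarker read. Bidirectional fit vs DMSO baseline.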

[6] = BSK_BE3C_SRB: Viability Assessment in the BioMAP Diversity Plus: BE3C Assay (AID 2283028); details: primary human bronchial epithelial cells;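 for AC50: fitted both ways so AC50 may mark signal gain or loss versus DMSO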
Outline: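 Primary human bronchial epithelium; chemical dosing, 24 h; 10% TCA fix, 0.1% SRB stain, A560; bidirectional fit vs DMSO baseline.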

[7] = read-out: Thrombomodulin, THBD (gene 7056); assay: BSK_3C_Thrombomodulin: BioMAP Diversity Plus: 3C Assay for Thrombomodulin Biomarker Activity (AID 2283029); details: primary human endothelial cells (HUVEC); actives raise or lower the signal
Outline: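 In a multiplexed primary-cell system, human umbilical vein endothelium received chemical and was assayed 24 h later for thrombomodulin by ELISA. Parallel cultures were SRB-stained (0.1% SRB after 10% TCA fixation, read at 560 nm) to flag cytotoxicity.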

[8] = read-out: Urokinase-type plasminogen activator receptor (uPAR), PLAUR (gene 5329); assay: BSK_4H_uPAR: BioMAP Diversity Plus: 4H Assay for Urokinase-type plasminogen activator receptor (uPAR) Biomarker Activity (AID 2283030); details: primary human endothelial cells (HUVEC); actives raise or lower the signal
Outline: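 HUVEC, 24 h post-dose; uPAR by ELISA; bidirectional fit vs DMSO baseline.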

[9] = BSK_3C_Vis: BioMAP Diversity Plus: 3C Assay for Morphology Visualization (AID 2283025); details: primary human endothelial cells (HUVEC);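 note: fitted both ways so gain or loss versus DMSO counts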;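 for AC50: light microscopy image of cell morphology used as background control; cells imaged 24 h after dosing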
Outline: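 Light-microscopy morphology readout, 24 h exposure, human primary umbilical vein endothelium; analysed relative to DMSO with bidirectional fitting.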

[10] = BSK_3C_SRB: Viability Assessment in the BioMAP Diversity Plus: 3C Assay (AID 2283023); details: primary human endothelial cells (HUVEC);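 note: cells read 24 h after compound dosing; fitted both ways against DMSO so a hit may be signal rise or drop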
Outline: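 HUVEC, 24 h post-dose; 10% TCA fix, 0.1% SRB stain, A560 nm. Bidirectional curve fit vs DMSO negative control.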

Measured: AC50

Chain of human Vitamin D Receptor (VDR), VDR (gene 7421) (P11473 whole entry, looked up, the tested form may be a part): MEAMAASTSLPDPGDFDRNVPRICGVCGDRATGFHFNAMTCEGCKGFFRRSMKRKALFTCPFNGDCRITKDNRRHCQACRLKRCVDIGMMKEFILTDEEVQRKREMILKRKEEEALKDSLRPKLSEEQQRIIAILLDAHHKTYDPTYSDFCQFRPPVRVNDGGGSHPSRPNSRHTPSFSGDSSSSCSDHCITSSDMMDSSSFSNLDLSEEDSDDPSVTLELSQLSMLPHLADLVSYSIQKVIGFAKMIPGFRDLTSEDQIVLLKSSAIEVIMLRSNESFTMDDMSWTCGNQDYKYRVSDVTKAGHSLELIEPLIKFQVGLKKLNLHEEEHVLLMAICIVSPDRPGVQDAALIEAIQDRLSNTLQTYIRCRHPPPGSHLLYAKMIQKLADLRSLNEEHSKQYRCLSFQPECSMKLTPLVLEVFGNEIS

CC1(C)CCC[C@]2(C)[C@H]3CCO[C@]3(C)CC[C@@H]12
active: [1] 34.9 µM | [4] 33.4 µM | [5] 32.1 µM and 33.9 µM | [6] 30 µM | [7] 14.6 µM and 17.3 µM | [8] 34.2 µM
inactive: [1] | [2] | [3] | [4] | [6] | [8]

CC(=O)c1c(C)c([N+](=O)[O-])c(C(C)(C)C)c([N+](=O)[O-])c1C
not listed: [2] | [10]
inactive: all other assays above

COc1cc(Cl)c(OC)cc1N
inactive: all assays above

CC1(C)C2=CCCC(C)(C)[C@]23CC[C@H]1C3
active: [10] 30.4 µM | [9] 37.4 µM | [4] 20 µM
not listed: [2]
inactive: all other assays above

Oc1c(Cl)cc(Cl)c(Cl)c1Cc1c(O)c(Cl)cc(Cl)c1Cl
active: [1] 31.1 µM | [3] 2.26 µM | [9] 13.7 µM | [4] 1.05 µM | [5] 6.35 µM | [6] 5.21 µM | [8] 2.26 µM
inactive: [2] | [7]

c1ccc(Oc2ccccc2)cc1
active: [9] 37.8 µM | [4] 30.8 µM | [5] 31.3 µM
not listed: [10]
inactive: all other assays above

COc1ccc(CCN2CCC(Nc3nc4ccccc4n3Cc3ccc(F)cc3)CC2)cc1
active: [9] 0.743 µM | [5] 2.49 µM | [8] 0.992 µM
not listed: [10]
inactive: all other assays above

CCN(CC)C(=O)N(CC)CC
inactive: all assays above

C=C(C)C(=O)OCC(CC)(COC(=O)C(=C)C)COC(=O)C(=C)C
active: [5] 9.41 µM
not listed: [2]
inactive: all other assays above

CCCCCC(C=O)=Cc1ccccc1
inactive: [1] | [6] | [7]
active: [3] 0.096 µM | [9] 37.8 µM | [4] 32.7 µM | [5] 34.1 µM | [8] 36.5 µM

CC(C)(C)CC(C)(C)c1ccc(OCCOCC[N+](C)(C)Cc2ccccc2)cc1
active: [1] 8.17 µM | [3] 6.86 µM | [9] 9.69 µM | [4] 5 µM | [5] 5.82 µM | [6] 8.4 µM | [8] 4.64 µM
inactive: [2] | [7]

O=CN1CCOCC1
not listed: [2] | [9] | [10]
inactive: all other assays above
